Experimental data: PubChem BioAssay AID1159580 (chemical genetic matrix, 2015)
Hit rate of the full screen: of about 5,500 compounds, about 2,000 (36%) were called active. Another 18% or so got no clear call; they are omitted. Some of the results follow. Values without a mark were called inactive. Rule as the data show it: active = normalized growth mostly below about 0.91 (no sharp cut-off); inconclusive = no clear call, values can overlap the other calls; inactive = mostly above about 0.92.

Test: chemical genetic growth profiling, strain panel (AID 1159580);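 also: tested at 20 µM; growth read once vehicle control cultures reached saturation at 30 °C; 1 = growth at the plate median or of vehicle wells; lower values mean less growth of the strain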
Details: S. cerevisiae deletion strains, growth OD

FC(F)(F)c1ccnc(-n2ccc(-c3cccs3)n2)n1
normalized growth (locus YAL013W, strain DEP1, stronger effect = lower value): 0.94
normalized growth (locus YBR229C, strain ROT2, stronger effect = lower value): 0.964
normalized growth (locus YCL061C, strain MRC1, stronger effect = lower value): 0.926
normalized growth (locus YDL101C, strain DUN1, stronger effect = lower value): 0.916
normalized growth (locus YDR150W, strain NUM1, stronger effect = lower value): 0.987
normalized growth (locus YEL061C, strain CIN8, stronger effect = lower value): 0.946
normalized growth (locus YGR078C, strain PAC10, stronger effect = lower value): 0.973
normalized growth (locus YGR229C, strain SMI1, stronger effect = lower value): 0.972
normalized growth (locus YHR030C, strain SLT2, stronger effect = lower value): 0.457 (active)
normalized growth (locus YHR087W, strain rtc3, stronger effect = lower value): 1.01
normalized growth (locus YJR043C, strain POL32, stronger effect = lower value): 0.963
normalized growth (locus YJR075W, strain HOC1, stronger effect = lower value): 0.964
normalized growth (locus YKL190W, strain CNB1, stronger effect = lower value): 0.952
normalized growth (locus YLR039C, strain RIC1, stronger effect = lower value): 0.733 (active)
normalized growth (locus YLR058C, strain SHM2 (second series), stronger effect = lower value): 0.982
normalized growth (locus YLR085C, strain ARP6, stronger effect = lower value): 0.528 (active)
normalized growth (locus YLR262C, strain YPT6, stronger effect = lower value): 0.795 (active)
normalized growth (locus YML094W, strain GIM5, stronger effect = lower value): 0.887
normalized growth (locus YMR219W, strain ESC1, stronger effect = lower value): 0.995
normalized growth (locus YMR263W, strain SAP30, stronger effect = lower value): 0.955
normalized growth (locus YNL128W, strain TEP1, stronger effect = lower value): 0.953
normalized growth (locus YNL153C, strain GIM3, stronger effect = lower value): 0.955
normalized growth (locus YNL298W, strain CLA4 (second series), stronger effect = lower value): 0.815 (active)
normalized growth (locus YNL322C, strain KRE1, stronger effect = lower value): 0.994
normalized growth (locus YNR030W, strain Alg12, stronger effect = lower value): 0.891
normalized growth (locus YOL006C, strain TOP1, stronger effect = lower value): 0.64 (active)
normalized growth (locus YPL055C, strain LGE1, stronger effect = lower value): 0.881
normalized growth (locus YPL241C, strain CIN2, stronger effect = lower value): 0.9
normalized growth (locus YPR135W, strain CTF4, stronger effect = lower value): 0.535 (active)
